The list is not random: actives were taken first. Their share in the collection is about 1.3%.
S1P2 ag: S1P2 receptor agonists, primary screen, cell-based; Sphingosine 1-phosphate receptor 2 (Homo sapiens), O95136; S1P2-expressing cell line, agonist reporter read-out; activation, % at 4.5 µM; hit rate 0.46% among 97,000; AID 729, 2007; in the data active = activation above about 16%;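 note: 0% = vehicle low control and 100% = maximal reference agonist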
Target sequence (O95136 whole entry, looked up): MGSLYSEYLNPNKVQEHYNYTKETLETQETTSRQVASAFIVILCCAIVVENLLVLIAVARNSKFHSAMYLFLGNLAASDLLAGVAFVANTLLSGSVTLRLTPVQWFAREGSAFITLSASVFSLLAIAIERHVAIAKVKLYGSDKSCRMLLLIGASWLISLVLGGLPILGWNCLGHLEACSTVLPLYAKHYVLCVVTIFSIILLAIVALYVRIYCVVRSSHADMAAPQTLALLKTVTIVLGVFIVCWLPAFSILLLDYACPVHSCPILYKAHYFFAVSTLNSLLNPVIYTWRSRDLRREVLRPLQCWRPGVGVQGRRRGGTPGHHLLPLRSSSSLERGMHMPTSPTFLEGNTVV
PTPN22 inh 2: PTPN22 phosphatase inhibitors, primary screen, biochemical, DiFMUP fluorescence, 2 µM | Tyrosine-protein phosphatase non-receptor type 22 (Homo sapiens), Q9Y2R2 | recombinant LYP catalytic domain | inhibition, % at 2 µM | hit rate 0.21% among 96,000 | AID 640, 2007;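 active = inhibition at 2 µM at or above a set limit, the screen mean plus 3 SD, cut at about 24% in these data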;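 note: 0% = DMSO with enzyme and 100% = enzyme fully blocked by orthovanadate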
LYP act: LYP phosphatase activators, primary screen, biochemical, DiFMUP fluorescence, 2 µM | hit rate 0.11% among 96,000 | recombinant LYP; 0 = plate median, 100 = signal doubled | activation, % at 2 µM;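 active = activation at 2 µM above a set limit, the mean plus 5 SD, cut at about 37% in these data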
S1P2 blocker: human S1P2 receptor antagonists, primary screen, cell-based. Sphingosine 1-phosphate receptor 2 (Homo sapiens), O95136. cell-based S1P2 antagonist assay, inhibition at 5 uM. AID 736, 2007. inhibition, % at 5 µM. hit rate 0.21% among 97,000; in the data active = inhibition above about 45%;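 note: CRE beta-lactamase reporter cells expressing human S1P2 stimulated with S1P; 0% = agonist at EC80 alone and 100% = agonist plus reference antagonist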
GALR2 antag: GALR2 antagonists in receptor-expressing cells, primary screen; antagonist mode; inhibition, % at 4 µM; hit rate 0.39% among 140,000; in the data active = inhibition above about 27%;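 note: cells stimulated with galanin 1-16 at roughly its EC80; 0% = agonist challenge control and 100% = basal control without agonist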
GALR2 agonist: GALR2 receptor agonists, primary screen, cell-based | activation, % (test concentration not listed) | AID 803, 2007 | hit rate 0.48% among 140,000 | GALR2-expressing cells, agonist activation read-out; in the data active = activation above about 5%, passing the limit was not always enough;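 note: 0% = vehicle buffer wells and 100% = reference agonist at full effect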
GALR2 agon conf: GALR2 agonists, retest of hits, confirmation, cell-based; shares compounds with GALR2 agonist; GALR2-expressing cells, agonist activation; activation, % at 5.6 µM; hit rate 10% among 460; AID 864, 2007; in the data active = activation above about 8.4%;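 note: 0% = buffer-only vehicle wells and 100% = full reference agonist response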
BLA activ ctr: activators of NFAT-driven beta-lactamase reporter, confirmation, counter-screen for GALR2 agonist project, CHO NFAT-bla cells, FRET readout | hit rate 10% among 460 | activation, % at 5.6 µM | shares compounds with GALR2 agonist | beta-lactamase FRET activation;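 active = activation above the screen-wide mean activation plus 3 SD, cut at about 8% in these data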;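 note: 0% = DMSO with PBS wells and 100% = thapsigargin positive control wells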
Starred values were filed as active, the others as inactive; . = no result shown.

SMILES	S1P2 ag	PTPN22 inh 2	LYP act	S1P2 blocker	GALR2 antag	GALR2 agonist	GALR2 agon conf	BLA activ ctr
CCOC(=O)c1ccc(NC(=S)N2CCSC2c2ccc(Br)cc2)cc1 (stereo not given)	.	.	.	.	-2	17*	17*	38*
O=C(O)c1cccc(NC(=S)NC(=O)C(c2ccccc2)c2ccccc2)c1	-4	3	1	20	-8	8	-1	-1
N/C(Cc1ccccc1)=N\OC(=O)c1cccc2ccccc12	.	.	.	.	23	-1	.	.
CC(=O)Oc1cc2c(cc1Cl)C1(CC(c3ccccc3Cl)O2)CC(C)(C)NC(=S)N1 (stereo not given)	-6	8	-10	-2	4	0	.	.
COc1ccc(-c2nc3ccccc3c(=O)n2NC(=S)N(C)C)cc1	.	.	.	.	0	0	.	.
CCOc1ccc(NC(=O)CCCOc2cc(=O)n(C)c3ccccc23)cc1	-7	-8	10	-20	4	-1	.	.
CCOc1ccc(Br)cc1C(=O)Nc1ccc(C(=O)NCC(C)C)cc1	.	.	.	.	-1	14*	13*	5
CN(CC(=O)Nc1ccccc1C(=O)N1CCCC1)S(=O)(=O)c1ccc(Cl)cc1	-5	9	-6	-17	-11	-1	.	.
CC(C)NC(=O)NC(=O)COC(=O)c1ccc(F)cc1F	.	.	.	.	2	-1	.	.
O=C(COc1ccccc1)Nc1sc2c(c1C(=O)NCc1cccnc1)CCCC2	-3	16	-13	16	-8	10	4	-2
COc1ccc(-c2cc(-c3ccccc3)c(C#N)c(S(C)(=O)=O)n2)cc1	6	5	-3	10	-1	-2	.	.
Cc1cc(C(=O)COC(=O)Cc2n[nH]c(=O)c3ccccc23)c(C)n1-c1ccc2c(c1)OCCO2	.	.	.	.	6	0	.	.
O=C(Nc1ccccc1-c1ccccc1)c1ccc(Br)o1	2	4	-3	-20	-12	13*	0	-1
COc1ccc(Nc2cc(C(=O)NCc3ccco3)c3ccccc3n2)cc1	.	.	.	.	10	9.7*	6	4
COc1ccccc1NC(=O)c1ccc(-n2cccn2)nc1	-2	-2	5	6	-10	0	.	.
CCc1ccc(NC(=O)CSc2nnc(CC)c(CC)n2)cc1	-2	1	-2	-33	-7	22*	-1	-4
CCOC(=O)CCS(=O)(=O)c1nc(-c2ccccc2)cc(C(F)(F)F)n1	0	-2	-3	-11	19	3	.	.
O=c1[nH]c2ccccc2n2c(-c3ccncc3)nnc12	-3	4	2	9	10	-3	.	.
CCCCOc1ccc(C(CC(=O)NC)C(=O)O)cc1 (stereo not given)	0	3	-6	-8	-6	-3	.	.
CCCN1C(=O)/C(=N\OCC(=O)NC23CC4CC(CC(C4)C2)C3)c2ccccc21	.	.	.	.	5	-1	.	.
CCOC(=O)CS(=O)(=O)c1nc(-c2ccc(F)cc2)cc(C(F)(F)F)n1	.	.	.	.	51*	9.3*	3	-9
NS(=O)(=O)c1cccc(NC(=O)CCSc2ccc(Cl)cc2)c1	.	.	.	.	7	-1	.	.
CCCCn1cnc2c([nH]c3ccccc32)c1=O	-4	5	-3	9	1	0	.	.
COc1ccc(NS(=O)(=O)c2ccc(S(=O)(=O)N3CCCC3)cc2)cc1	-3	3	-2	-2	-12	15*	-1	0
CCc1cccc(Nc2cc(C)nc3ncnn23)c1	.	.	.	.	5	0	.	.

High-throughput results as filed in PubChem.
